Results: PubChem BioAssay AID1159580 (chemical genetic matrix, 2015)
Values joined by “and” are separate entries in the source; they are usually repeats but may differ in a detail not shown here. Equal entries are not always repeated. In all, about 5,500 compounds went through this assay and about 2,000 (36%) were called active. Inconclusive results (about 18%) are left out. Rule as the data show it: active = normalized growth mostly below about 0.91 (no sharp cut-off); inconclusive = no clear call, values can overlap the other calls; inactive = mostly above about 0.92. Some of the results follow.

Test: chemical genetic growth profiling, strain panel (AID 1159580);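 also: tested at 20 µM; growth read once vehicle control cultures reached saturation at 30 °C; 1 = growth at the plate median or of vehicle wells; lower values mean less growth of the strain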
Settings: S. cerevisiae deletion strains, growth OD

Measured: normalized growth

Cc1[nH]c2ccccc2c1CN(C)C
inactive: locus YAL021C, strain ccr4, stronger effect = lower value 1.01 | locus YAL026C, strain drs2, stronger effect = lower value 1.03 | locus YAL030W, strain snc1, stronger effect = lower value 1.02 | locus YBL061C, strain skt5, stronger effect = lower value 1.02 | locus YBR009C, strain hhf1, stronger effect = lower value 1.02 | locus YBR021W, strain FUR4, stronger effect = lower value 0.951 | locus YBR023C, strain chs3, stronger effect = lower value 1.02 | locus YBR171W, strain sec66, stronger effect = lower value 1.02 | locus YBR229C, strain ROT2, stronger effect = lower value 0.998 | locus YBR231C, strain swc5, stronger effect = lower value 1.02 | locus YBR279W, strain paf1, stronger effect = lower value 1.01 | locus YCL011C, strain gbp2, stronger effect = lower value 1.02 | locus YCL016C, strain dcc1, stronger effect = lower value 1.01 | locus YCL029C, strain bik1, stronger effect = lower value 0.986 | locus YCL069W, strain vba3, stronger effect = lower value 1.01 | locus YCR088W, strain abp1, stronger effect = lower value 1.02 | locus YDL005C, strain med2, stronger effect = lower value 1.03 | locus YDL035C, strain GPR1, stronger effect = lower value 1.01 | locus YDL040C, strain nat1, stronger effect = lower value 1.02 | locus YDL074C, strain BRE1, stronger effect = lower value 1 | locus YDL101C, strain DUN1, stronger effect = lower value 1.01 | locus YDL134C, strain PPH21, stronger effect = lower value 1.02 | locus YDL185W, strain tfp1, stronger effect = lower value 1.01 | locus YDL192W, strain arf1, stronger effect = lower value 0.983 | locus YDR001C, strain nth1, stronger effect = lower value 1.01 | locus YDR069C, strain doa4, stronger effect = lower value 1.02 | locus YDR101C, strain arx1, stronger effect = lower value 0.968 | locus YDR137W, strain rgp1, stronger effect = lower value 1.03 | locus YDR150W, strain NUM1, stronger effect = lower value 1.01 | locus YDR159W, strain sac3, stronger effect = lower value 1.05 | locus YDR162C, strain NBP2, stronger effect = lower value 1.07 | locus YDR195W, strain ref2 1.03 | locus YDR297W, strain sur2, stronger effect = lower value 1.02 | locus YDR318W, strain mcm21, stronger effect = lower value 0.995 | locus YDR334W, strain swr1, stronger effect = lower value 1.01 | locus YDR335W, strain msn5, stronger effect = lower value 1.01 | locus YDR388W, stronger effect = lower value 0.993 | locus YDR392W, strain spt3, stronger effect = lower value 1.03 | locus YDR502C, strain sam2, stronger effect = lower value 0.987 | locus YEL003W, strain gim4, stronger effect = lower value 1.01 | locus YEL037C, strain rad23, stronger effect = lower value 1.01 | locus YEL061C, strain CIN8 (second series), stronger effect = lower value 1.03 | locus YEL061C, strain CIN8, stronger effect = lower value 1.02 | locus YER015W, strain faa2, stronger effect = lower value 1.01 | locus YER016W, strain bim1, stronger effect = lower value 1.01 | locus YER110C, stronger effect = lower value 0.984 | locus YER111C, strain swi4, stronger effect = lower value 1.03 | locus YER155C, strain BEM2, stronger effect = lower value 0.983 | locus YER167W, strain BCK2, stronger effect = lower value 1 | locus YFR010W, strain ubp6, stronger effect = lower value 1.01 | locus YGL078C, strain dbp3, stronger effect = lower value 1.01 | locus YGL086W, strain mad1, stronger effect = lower value 0.996 | locus YGL167C, strain pmr1, stronger effect = lower value 1.04 | locus YGL173C, strain kem1, stronger effect = lower value 1.03 | locus YGL227W, strain vid30, stronger effect = lower value 1.01 | locus YGL240W, strain doc1, stronger effect = lower value 1.01 | locus YGL248W, strain PDE1, stronger effect = lower value 1.03 | locus YGL253W, strain hxk2, stronger effect = lower value 1.02 | locus YGR135W, strain pre9, stronger effect = lower value 0.995 | locus YGR229C, strain SMI1, stronger effect = lower value 1.06 | locus YGR252W, strain gcn5, stronger effect = lower value 0.908 | locus YHR013C, strain ard1, stronger effect = lower value 1.03 | locus YHR027C, strain rpn1, stronger effect = lower value 1.03 | locus YHR030C, strain SLT2, stronger effect = lower value 1 and 0.988 | locus YHR079C, strain IRE1 (second series), stronger effect = lower value 0.995 | locus YHR079C, strain IRE1, stronger effect = lower value 0.982 | locus YHR094C, strain hxt1, stronger effect = lower value 0.989 | locus YHR129C, strain ARP1, stronger effect = lower value 1.01 | locus YHR142W, strain chs7, stronger effect = lower value 1.03 | locus YHR200W, strain rpn10, stronger effect = lower value 0.991 | locus YIL066C, strain RNR3, stronger effect = lower value 1.02 | locus YIL073C, strain SPO22, stronger effect = lower value 1.02 | locus YIL125W, strain kgd1, stronger effect = lower value 1.01 | locus YIR030C, strain dcg1, stronger effect = lower value 0.99 | locus YJL092W, strain hpr5, stronger effect = lower value 1.01 | locus YJL095W, strain BCK1 (second series), stronger effect = lower value 1.02 | locus YJL095W, strain BCK1, stronger effect = lower value 1.06 and 0.973 | locus YJL115W, strain asf1, stronger effect = lower value 1.02 | locus YJL129C, strain trk1, stronger effect = lower value 1.03 | locus YJL134W, strain LCB3, stronger effect = lower value 0.994 | locus YJL154C, strain vps35, stronger effect = lower value 1.02 | locus YJL164C, strain tpk1, stronger effect = lower value 1.01 | locus YJL166W, strain qcr8, stronger effect = lower value 1.02 | locus YJL168C, strain set2, stronger effect = lower value 0.993 | locus YJL187C, strain SWE1 (second series), stronger effect = lower value 1.01 | locus YJL187C, strain SWE1, stronger effect = lower value 1.02 | locus YJR043C, strain POL32, stronger effect = lower value 0.995 | locus YJR066W, strain TOR1, stronger effect = lower value 0.906
